Consider 31 molecules from PubChem BioAssay AID623911 (Vanderbilt High Throughput Screening Facility, 2012).

In all, about 2,100 compounds went through this assay and about 770 (37%) were called active. This is one part of the list. A number with no mark means an inactive call.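 Rule for the calls: active = by-eye trace score of 1 for enhancers or -1 for inhibitors, so actives lie on both sides (some results past the limit were not filed as active); inactive = score 0, or 3 fluorescent, or 4 baseline rise.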

For this test, the target named is G protein-activated inward rectifier potassium channel 2 (Homo sapiens) + G protein-activated inward rectifier potassium channel 1 (Homo sapiens) (UniProt P48051+P48549). Description: GIRK1/2 thallium flux modulators, retest, confirmation, cell-based, HEK293 rmGlu8/hGIRK1/2, FluoZin-2 (AID 623911). To be noted: HEK293 rmGlu8/hGIRK1/2, thallium flux FluoZin-2; actives lie on both sides; glutamate co-added at its EC20 level.
G protein-activated inward rectifier potassium channel 2 (Homo sapiens) + G protein-activated inward rectifier potassium channel 1 (Homo sapiens), sequence (P48051 whole entry, looked up): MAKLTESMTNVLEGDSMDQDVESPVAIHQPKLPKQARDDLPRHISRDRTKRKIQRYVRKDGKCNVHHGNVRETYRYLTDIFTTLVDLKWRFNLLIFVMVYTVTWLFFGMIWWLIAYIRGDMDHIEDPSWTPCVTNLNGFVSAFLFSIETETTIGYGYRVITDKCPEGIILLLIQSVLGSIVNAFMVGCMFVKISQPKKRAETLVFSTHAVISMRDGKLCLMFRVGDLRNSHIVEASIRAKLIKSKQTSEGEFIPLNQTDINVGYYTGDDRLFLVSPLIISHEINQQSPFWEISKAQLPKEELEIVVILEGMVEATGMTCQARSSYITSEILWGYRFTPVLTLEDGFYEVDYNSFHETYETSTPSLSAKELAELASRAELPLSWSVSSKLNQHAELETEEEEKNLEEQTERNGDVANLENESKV
G protein-activated inward rectifier potassium channel 2 (Homo sapiens) + G protein-activated inward rectifier potassium channel 1 (Homo sapiens), sequence (P48549 whole entry, looked up): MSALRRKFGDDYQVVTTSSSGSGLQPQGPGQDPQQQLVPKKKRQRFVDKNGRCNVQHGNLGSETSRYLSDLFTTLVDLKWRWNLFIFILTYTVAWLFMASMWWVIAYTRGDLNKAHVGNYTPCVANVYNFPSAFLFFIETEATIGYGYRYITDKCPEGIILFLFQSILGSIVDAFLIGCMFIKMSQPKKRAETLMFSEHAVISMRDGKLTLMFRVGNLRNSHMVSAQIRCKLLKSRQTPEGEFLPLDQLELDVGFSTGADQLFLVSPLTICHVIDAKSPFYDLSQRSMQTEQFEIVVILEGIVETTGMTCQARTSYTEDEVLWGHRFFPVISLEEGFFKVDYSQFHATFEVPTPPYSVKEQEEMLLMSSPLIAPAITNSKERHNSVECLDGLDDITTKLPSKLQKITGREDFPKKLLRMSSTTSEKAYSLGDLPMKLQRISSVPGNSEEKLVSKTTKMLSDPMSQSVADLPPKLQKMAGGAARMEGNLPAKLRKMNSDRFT
In the case of `COC(=O)CSc1nnc(SCc2ccc(OC)cc2)s1`, the manual score is 0.
For `COc1cc(CNc2ccc(N3CCCC3)cc2)ccc1OCc1ccccc1` the value was 0; for `N/C(=N/O)c1nc(N2CCCC2)nc(N(c2ccccc2)c2ccccc2)n1`, -1 (active).
On to `CCc1cccc(NC(=O)CSC2=NS(=O)(=O)c3ccccc32)c1`, for which the manual score is 1 (active).
On to `COC(=O)Cn1c(CN2CCc3ccccc3C2)nc2c1c(=O)n(C)c(=O)n2C`, for which the manual score was 0.
As for `CC1CCCC(n2c(=S)[nH]c3ccccc3c2=O)C1C` (stereo unspecified), the figure is 3; as for `Cc1cc(CC(C)C)n(-c2nc3ccccc3c(=O)n2OCC(N)=O)n1`, 0; as for `COC(=O)c1ccc(-n2c(C)cc(C(=O)CSc3ccc(NC(C)=O)cc3)c2C)cc1`, 1 (active).
For `CCc1ccc(CNCCNCC(C)O)cc1` (stereo unspecified) the value was 1 (active); for `Cc1ccsc1/C=N/NC(=O)c1sccc1C`, 0; for `COCc1nnc(NC(=O)C(C)C)s1`, 0.
For `O=C(NNc1ccccc1Br)C(=O)n1ccc2ccccc21` the value was 0; for `c1cn(C23CC4CC(CC(C4)C2)C3)cn1`, -1 (active); for `O=C(CC(O)(C(F)(F)F)C(F)(F)F)Nc1ccc(Cl)c(Cl)c1`, 0.
As to `COc1ccccc1NC(=O)c1cc(C(=O)Nc2ccccc2OC)cc(N2C(=O)CCC2=O)c1`, the manual score was 0.
`CCc1ccc(NC(=S)NNC(=O)c2ccccc2OC(F)F)cc1`: the manual score was 1 (active).
As for `Cc1cc(C)c(NC(=O)/C(=C/c2ccco2)c2ccccc2)c(C)c1`, the figure is 0; as for `CC1CSc2ccccc2NC1=S` (stereo unspecified), 0.
As for `CC1(C)CC(=O)c2c(noc2-c2ccccc2)C1`, the figure is 0; as for `C/C(=N/NC(=O)c1cc(Cl)ccc1O)C12CC3CC(CC(C3)C1)C2`, 0.
As for `c1ccc2c(NC3CCCC3)nnc(NC3CCCC3)c2c1`, the figure is -1 (active); as for `Cc1cccc2sc(NC(=O)Cn3cccc3)nc12`, 0.
Take `O=S(=O)(Nc1ccc2nc(C(F)(F)F)[nH]c2c1)c1ccccc1`: the manual score is 1 (active).
As for `O=C(NCc1ccccc1)C(=O)Nc1nc(C23CC4CC(CC(C4)C2)C3)cs1`, the figure is 0.
`CC(C)(C)OC(=O)COc1cc(O)c2c(=O)cc(-c3ccccc3)oc2c1`: the manual score was 0.
As for `Cc1cc(C)n(CC(=O)O)n1`, the figure is 0; as for `Cc1sc2nc(C(C)C)nc(SCC(=O)N3c4ccccc4CC3C)c2c1C` (stereo unspecified), 1 (active).
As for `CCCCOc1cccc(OCCCC)c1C(=O)Nc1cc(C)on1`, the figure is -1 (active); as for `N#CCN1C(=S)N=C(Nc2cccc(Cl)c2)C12CCCCC2`, 0.5; as for `O=C(COc1ccccc1)NC(=S)Nc1cccc([N+](=O)[O-])c1`, 1 (active).
As for `N#CC(C#N)=C1C=C2C=C(N3CCCCC3)CCC2CC1` (stereo unspecified), the figure is 3.
